AMA1 RON2 block = inhibitors of Plasmodium falciparum AMA1-RON2 interaction; AlphaScreen AMA1-biotinylated RON2 peptide binding; Potency, µM (top dose mostly 58.2 µM), for inactives: top-dose activity change, negative = inhibition, most hits filed as inhibitors; 360,000 compounds, 0.2% hits;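 note: potency is the fitted concentration of half-maximal effect; 0% = vehicle wells and -100% = peptide control; nearly all actives have a fitted effect of over 45% in size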
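AMA1 (3D7) with his tag at 25 nM final met compounds first, then biotinylated RON2 peptide at 25 nM; detection used donor plus acceptor beads, 10 µg/mL apiece, read by AlphaScreen after 30 min at room temperature.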
AmpC inh no detg = inhibitors of E. coli AmpC beta-lactamase without detergent. P00811. AmpC nitrocefin hydrolysis, absorbance 480 nm, 0.0001% Triton. Potency, µM (titrated, usually from 57.1 µM), for the others: at the highest dose activity change, negative = inhibition, actives largely listed as inhibitors. 330,000 compounds, 0.52% hits. AID 485341;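 note: potency is the fitted concentration of half-maximal effect; plate controls were no compound for no effect and no enzyme for full effect; nearly all actives have a fitted effect of over 20% in size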
Target sequence (P00811 whole entry, looked up): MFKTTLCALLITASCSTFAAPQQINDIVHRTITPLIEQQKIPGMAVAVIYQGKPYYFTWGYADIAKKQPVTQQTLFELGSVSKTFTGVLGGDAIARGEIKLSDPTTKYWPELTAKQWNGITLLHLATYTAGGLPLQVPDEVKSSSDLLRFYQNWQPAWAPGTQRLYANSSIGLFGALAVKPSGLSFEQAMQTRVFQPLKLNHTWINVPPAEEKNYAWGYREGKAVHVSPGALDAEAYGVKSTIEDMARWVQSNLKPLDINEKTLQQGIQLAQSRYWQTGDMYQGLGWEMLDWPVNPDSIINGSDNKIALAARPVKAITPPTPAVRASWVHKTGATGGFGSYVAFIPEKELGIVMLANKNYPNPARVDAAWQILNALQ
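AmpC (5.3 nM in the dispensed reagent) in 20 mM phosphate pH 7.0 with 0.01% (detergent screen) or 0.0001% Triton X-100 was preincubated with compounds for 15 min at room temperature. Nitrocefin was then added from an 800 uM solution, and hydrolysis was followed at 480 nm.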
SARS PLpro yeast = inhibitors of SARS-CoV papain-like protease in yeast. S. cerevisiae expressing SARS-CoV PLpro, growth rescue. Potency, µM (top dose mostly 32.9 µM), inactives show top-dose activity, positive = growth rescue, hits mostly activators. 330,000 compounds, 0.19% hits. AID 485353; calls by dose curve; note: potency is the fitted concentration of half-maximal effect; 0% is about no effect; nearly all actives have a fitted effect of over 55% in size
AmpC inh detg = AmpC beta-lactamase inhibition with detergent present; AID 485294; P00811; Potency, µM (doses to about 114 µM), without a hit: at the top dose activity change, negative = inhibition, hits mostly inhibitors; AmpC hydrolysis of nitrocefin, absorbance 480 nm, 0.01% Triton; 370,000 compounds, 0.041% hits;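 note: potency is the fitted concentration of half-maximal effect; 0% = no-compound wells and -100% = no-enzyme wells; nearly all actives have a fitted effect of over 25% in size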
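AmpC (5.3 nM in the dispensed reagent) in 20 mM phosphate pH 7.0 with 0.01% (detergent screen) or 0.0001% Triton X-100 was preincubated with compounds for 15 min at room temperature. Nitrocefin was then added from an 800 uM solution, and hydrolysis was followed at 480 nm.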
Cycloheximide cs = counter-screen hit for Shiga toxin inhibitors, cycloheximide | max response, % | cell reporter, cycloheximide protein synthesis inhibition counterscreen | AID 2314 | 300,000 compounds, 12% hits; in the data active = max response mostly above about 13%, no sharp cut-off; inactive = mostly below about 14%; note: read at 38.3 µM for the half of the compounds with a filed dose; 0% is about no effect
Shiga toxin inh = Shiga toxin inhibition | Vero cells, Shiga toxin protein synthesis inhibition reporter | inhibition, % at 38.7 µM | 290,000 compounds, 9.2% hits | AID 2315; in the data active = inhibition mostly above about 28%, no sharp cut-off; inactive = mostly below about 43%; note: 0% is about no effect
The depositor's hits bear a star. This is one part of a sample in which hits are shown more often than they occur. Unless noted, calls come from the whole dose curve; as a rule, active = well fitted curve in the direction sought with a large enough effect; inconclusive = small, poorly fitted or top-dose-only effect, or another doubt; inactive = no such curve, though single readings can be large; an effect the other way counts as inactive or inconclusive.

Screening CCN(CC)C(=O)C1=C(C)N(CCC2=CCCCC2)C(=O)C(CC(=O)NCC2CCCCC2)C1 (centres undefined) returned AMA1 RON2 block 2.8%.
`COc1ccccc1/C=C/C=N/n1c(-c2n[nH]c3c2CCC3)n[nH]c1=S` gave AMA1 RON2 block 87.6%, AmpC inh no detg -36.7%, SARS PLpro yeast 0.9%, AmpC inh detg 10.9%, Cycloheximide cs -0.5 and Shiga toxin inh 8.6.
`Cc1ccc(CNC(=O)C2CCC(=O)N(CCc3ccc(Cl)cc3)C2)cc1` (centres undefined) gave AMA1 RON2 block 8.0%, AmpC inh no detg 180.1%, SARS PLpro yeast 2.5%, AmpC inh detg -1.7%, Cycloheximide cs 46.5* and Shiga toxin inh 85.3*.
`CCn1c(C)c(C)c2cc(C(=O)NCCc3ccco3)ccc21` gave AMA1 RON2 block -6.5%, AmpC inh no detg -45.1%, SARS PLpro yeast -29.4%, AmpC inh detg -4.7%, Cycloheximide cs 16.0 and Shiga toxin inh 35.8*.
CCOC(=O)c1ccccc1NC(=O)C1COc2ccccc2O1 (centres undefined) was read as AMA1 RON2 block 4.4%, AmpC inh no detg -9.8%, SARS PLpro yeast -11.0%, AmpC inh detg -8.5%, Cycloheximide cs -6.1 and Shiga toxin inh -13.2.
CC[n+]1c(/C=C/c2ccc(N(C)C)cc2)ccc2ccccc21 was read as AMA1 RON2 block inconclusive, AmpC inh no detg 0.0%, SARS PLpro yeast -131.0%, AmpC inh detg inconclusive, Cycloheximide cs 24.1* and Shiga toxin inh active.
`Cc1cccn2c(N)c(-c3ccccc3)nc12` gave AMA1 RON2 block 9.9%, AmpC inh no detg -21.5%, SARS PLpro yeast -0.7%, AmpC inh detg -11.0%, Cycloheximide cs 20.4* and Shiga toxin inh 25.8.
`C=C1CCC[C@]2(C)C[C@H]3OC(=O)C(CNC(C)(CO)CO)[C@H]3CC12` (some centres undefined) gave AMA1 RON2 block 5.4%, AmpC inh no detg 1.5%, SARS PLpro yeast 0.2%, AmpC inh detg -16.9%, Cycloheximide cs -6.0 and Shiga toxin inh -6.5.
For Nn1c(SCC(=O)Nc2ccc3c(c2)OCO3)nnc1-c1ccccc1 the results were AMA1 RON2 block -7.5%, AmpC inh no detg -2.0%, SARS PLpro yeast 11.9%, AmpC inh detg 5.0%, Cycloheximide cs 21.5* and Shiga toxin inh 27.4.
`O=C(N/N=C/c1ccc2c(c1)OCO2)c1ccc2ccccc2n1` gave AMA1 RON2 block -0.1%, AmpC inh no detg -41.4%, SARS PLpro yeast -5.7%, AmpC inh detg 3.5%, Cycloheximide cs 26.4* and Shiga toxin inh 80.5.
For COc1ccc(NC(=O)Cc2c[nH]c3ccccc23)cc1S(=O)(=O)N1CCCCC1 the results were AMA1 RON2 block -12.4%, AmpC inh no detg 14.1µM*, SARS PLpro yeast 16.2%, AmpC inh detg -4.4%, Cycloheximide cs -0.9 and Shiga toxin inh 12.7.
For CCOC(=O)c1sc(NC(=O)Nc2cccc(Cl)c2)cc1C the results were AMA1 RON2 block -7.2%, AmpC inh no detg -25.0%, SARS PLpro yeast -15.4%, AmpC inh detg 1.8%, Cycloheximide cs 62.2* and Shiga toxin inh 107.8*.
`CSc1ncc(CN2CCN(CCC(C)C)C(CCO)C2)cn1` (centres undefined) gave AMA1 RON2 block 0.6%, AmpC inh no detg -12.5%, SARS PLpro yeast 1.5%, AmpC inh detg 3.7%, Cycloheximide cs 1.1 and Shiga toxin inh -11.6.
Screening CC(C)Cn1c(N)c(C(=O)COC(=O)Cc2cccc(C(F)(F)F)c2)c(=O)n(C)c1=O returned AMA1 RON2 block -3.8%, AmpC inh no detg 113.1%, SARS PLpro yeast -8.0% and AmpC inh detg 2.3%.
Screening COc1ccc(NC(=O)c2ccco2)cc1NC(=O)c1cc2ccccc2o1 returned AMA1 RON2 block 12.2%, AmpC inh no detg -5.4%, SARS PLpro yeast -5.2%, AmpC inh detg inconclusive, Cycloheximide cs -7.9 and Shiga toxin inh -2.9.
O=C(c1cc(-c2cccc(Cl)c2)on1)N1CCCCCC1 was read as AMA1 RON2 block -9.6%, AmpC inh no detg 18.7%, SARS PLpro yeast 0.1%, AmpC inh detg inconclusive, Cycloheximide cs 26.6* and Shiga toxin inh 116.5*.
O=C(N/N=C/c1ccc(Cl)cc1Cl)c1ccncc1 was read as AMA1 RON2 block -8.7%, AmpC inh no detg -21.8%, SARS PLpro yeast -1.7%, AmpC inh detg -6.9%, Cycloheximide cs 23.9* and Shiga toxin inh 45.4*.
For Cc1c(C(=O)NNC(=O)Nc2ccc([N+](=O)[O-])cc2)oc2ccccc12 the results were AMA1 RON2 block 113.4%, AmpC inh no detg -39.3%, SARS PLpro yeast 0.5%, AmpC inh detg -0.3%, Cycloheximide cs -1.2 and Shiga toxin inh 18.3.
`N/C(=N\N=C\c1ccc2c(c1)OCO2)c1nonc1N` gave AMA1 RON2 block 5.1%, AmpC inh no detg -19.7%, SARS PLpro yeast 1.0%, AmpC inh detg inconclusive, Cycloheximide cs 45.0* and Shiga toxin inh 74.7*.
Screening CCN(CC)CCC(c1cc(OC)c(OC)c(OC)c1)c1c(O)cc(OC)cc1OC (centres undefined) returned AMA1 RON2 block 3.0%, AmpC inh no detg 20.1%, SARS PLpro yeast 1.3%, AmpC inh detg -3.8%, Cycloheximide cs -4.3 and Shiga toxin inh 15.6.
For CC1CCCC/C1=N\NC(=S)Nc1cccnc1 (centres undefined) the results were AMA1 RON2 block 12.6%, AmpC inh no detg -34.1%, SARS PLpro yeast 1.3%, AmpC inh detg -8.2%, Cycloheximide cs 4.2 and Shiga toxin inh 17.7.
`C=CCOc1c(CNc2cccc(C(=O)O)c2)cccc1OC` gave AMA1 RON2 block -9.4%, AmpC inh no detg -23.2%, SARS PLpro yeast 10.9%, AmpC inh detg -1.2%, Cycloheximide cs 37.2* and Shiga toxin inh 71.1*.
O=C(Nc1ccccc1F)Nc1cccc2ccc(O)cc12 was read as AMA1 RON2 block -7.5%, AmpC inh no detg -53.8%, SARS PLpro yeast 0.2%, AmpC inh detg 1.2%, Cycloheximide cs 46.2* and Shiga toxin inh 102.0*.
`C=CCNC(=O)/C(=C\c1ccc(Br)cc1)NC(=O)c1ccccc1OC` gave AMA1 RON2 block 3.6%, AmpC inh no detg 25.2%, SARS PLpro yeast 2.4%, AmpC inh detg 3.0%, Cycloheximide cs -0.9 and Shiga toxin inh -4.9.
`O=C(Nc1ccc(Br)cc1)Nc1ccccc1F` gave AMA1 RON2 block 18.2%, AmpC inh no detg -25.0%, SARS PLpro yeast -3.4%, AmpC inh detg 7.5%, Cycloheximide cs 49.8* and Shiga toxin inh 107.2*.
`CCc1cc(C(=O)N(Cc2ccccc2)c2c(N)n(CCOC)c(=O)[nH]c2=O)sc1C` gave AMA1 RON2 block 6.6%, AmpC inh no detg -33.0%, SARS PLpro yeast -6.9% and AmpC inh detg -11.2%.
CCCn1nnc(NC(=O)COc2ccc(Cl)cc2)n1 was read as AMA1 RON2 block 19.9%, AmpC inh detg 6.2%, Cycloheximide cs 11.1 and Shiga toxin inh 12.0.

From PubChem
